# Out of some 310,000 compounds screened, about 18,000 (5.8%) were called active. Another 22% or so got no clear call; they are omitted. What follows is part of a selection rich in actives, with near analogues and random picks from the rest. Where a call stands in place of a potency, no number is given. A number with no mark means an inactive call. Calls come from the whole dose curve; as a rule, active = well fitted inhibition curve with a large enough effect; inconclusive = small, poorly fitted or top-dose-only effect, or another doubt; inactive = no such curve, though single readings can be large or run the other way.
# Assay: Primary qHTS for delayed death inhibitors of the malarial parasite plastid, 48 hour incubation
# Conditions: P. falciparum luciferase growth in erythrocytes; series mostly up to 28.7 µM
# Method in brief: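 Parasite viability was followed by luminescence of a genomically integrated firefly luciferase. Cultures held 0.1% parasitemia at 2% hematocrit (final), incubated under 5% CO2 at 37 C.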
# Potency is the fitted concentration of half-maximal effect.
Structure (SMILES),Potency,"activity change, negative = inhibition"
CC1(C)CC(=O)C=C(N2CCCC2)C1,inactive,–
COc1cccc(/C=C/C(=O)OCC(=O)N2CCCc3ccccc32)c1,inactive,–
CCn1cc(CN2CCC(C(=O)Nc3cccc(-c4cccc(Cl)c4)c3)CC2)cn1,inactive,–
CCOC(=O)c1c(C)oc2ccc(OCC(=O)N(CC)CC)cc12,inactive,–
COCC(C)OC(=O)c1c(N)n(CCCN2CCOCC2)c2nc3ccccc3nc12 (stereo unspecified),inactive,–
O=C(Cn1ncc(N2CCCC2)c(Br)c1=O)c1ccc(Cl)cc1,inactive,–
CCCCCCSc1ccc([C@@H]2[C@@H]3C(=O)N(CC)C(=O)[C@@H]3[C@]3(C(=O)OC)CCCCN23)cc1OC,1.85 µM (active),–
Cc1cc(S(=O)(=O)NCc2ccccn2)c(Cl)cc1Cl,inactive,–
O=C(Nc1ccccc1Cl)NC1(C(=O)N2CCOCC2)CCCCC1,inactive,–
CC(=O)c1ccc2c(c1)c1ccccc1n2CC(C)C,inactive,–
Cc1ccccc1/C=C\c1nc(O)c([N+](=O)[O-])c(=O)[nH]1,–,-10.1% [at 0.00184 µM]
COc1ccc(-c2noc(CNC(=O)C(C)Oc3ccccc3)n2)cc1 (stereo unspecified),inactive,–
COc1ccc(S(=O)(=O)NCc2ccc(C(=O)N3CCC4(CC3)OCCO4)cc2)cc1,inactive,–
CCC(Cc1ccccc1)NS(=O)(=O)c1ccc2c(c1)NC(=O)CS2 (stereo unspecified),inactive,–
O=C1CC(N2CCN(C(c3ccccc3)c3ccccc3)CC2)C(=O)N1 (stereo unspecified),inactive,–
O=C(CC1Nc2ccccc2NC1=O)Nc1ccccc1 (stereo unspecified),11.7 µM (active),–
CCC(=O)Nc1c(S(=O)(=O)c2ccccc2)c2nc3ccccc3nc2n1Cc1ccccc1,inactive,–
CC1(C)O[C@H]2CC(=O)OCC23[C@H]2CC[C@@]4(C)[C@H](c5ccoc5)OC(=O)[C@H]5O[C@]54[C@]2(C)C(=O)C[C@@H]13 (stereo partly specified),inactive,–
Cn1c(CCNS(=O)(=O)c2ccc(F)cc2)nnc1SCc1cccnc1,inactive,–
Cc1ccccc1C(=O)N1CCC(C(=O)Oc2ccc(C#N)cc2)CC1,inactive,–
Cc1nc2ccccc2n1CC(O)c1ccccc1 (stereo unspecified),inactive,–
CC1CC(=O)Nc2ccccc2N1S(=O)(=O)c1cccs1 (stereo unspecified),inactive,–
COC(=O)c1ccc(NCC(=O)N2CCCCCC2)cc1,inactive,–
CCOC(=O)C1=C(C)NC(=O)NC1c1ccccc1 (stereo unspecified),inactive,–
CC1CCCCC1NC(=O)NC(=O)COC(=O)C1=NN(c2ccccc2)C(=O)CC1 (stereo unspecified),inactive,–
N#Cc1ccc(C2N=C(c3ccccc3)NO2)cc1 (stereo unspecified),inactive,–

Structure (SMILES),Potency,"activity change, negative = inhibition"
O=C(Cn1nc(CNc2ccc(Cl)cc2)[n+]2c1CCCCC2)c1ccc(Cl)cc1,1.04 µM (active),–
CCOc1ccc(CN2CCN(CCCc3ccccc3)C(CCO)C2)cc1 (stereo unspecified),inactive,–
CCOc1ccc(CN(Cc2ccco2)C(c2cccs2)c2nnnn2C(C)(C)C)cc1 (stereo unspecified),3.29 µM (active),–
O=C(c1cccs1)N1CCN(C(=O)N2CCOCC2)CC1,inactive,–
CC(C)(C)c1ccc(Cn2nnc3c(=O)[nH]c(C4CCCN(C(=O)c5ccco5)C4)nc32)cc1 (stereo unspecified),0.828 µM (active),–
O=C(CC1NCCNC1=O)Nc1ccc(Oc2ccccc2)cc1 (stereo unspecified),inactive,–
COc1ccc(CCNS(=O)(=O)c2cc3c(cc2C)NC(=O)CO3)cc1OC,inactive,–
CCc1ccc2c(c1)C(c1ccc([N+](=O)[O-])cc1)=NNC(c1ccccc1)=N2,inactive,–
CC(C)(C)n1nnnc1C(c1ccccc1F)N1CCN(C(=O)c2ccco2)CC1 (stereo unspecified),inactive,–
O=C(NCCCN1CCOCC1)c1ccc([N+](=O)[O-])cc1[N+](=O)[O-],inactive,–
COc1ccc(CNC(=O)C(=O)N2CCC3(CC2)OCCN3S(=O)(=O)c2ccc(C)cc2)cc1,inactive,–
CC(C)C[C@H](NC(=O)C1CCC(CNC(=O)[C@@H]2CCCN2C(=O)OC(C)(C)C)CC1)C(=O)O (stereo partly specified),inactive,–
O=C(CNC(=O)c1cccs1)N/N=C/c1cccc(Br)c1,inactive,–
O=C(CSC1=NS(=O)(=O)c2cc(F)ccc2N1)Nc1ccccc1F,inactive,–
OC(Cn1c2ccccc2c2ccccc21)C[n+]1ccccc1 (stereo unspecified),7.38 µM (active),–
O=C(O)c1cccc(S(=O)(=O)N2CC=C(c3ccccc3)CC2)c1,inactive,–
O=C1Nc2ccccc2C12Nc1ccccc1S2 (stereo unspecified),inactive,–
CC(=O)c1c(C)n(-c2ccc(C)cc2)c2ccc(O)cc12,inactive,–
Cc1c(C)c2ccc(OCC(=O)N3CCN(c4cccc(Cl)c4)CC3)cc2oc1=O,inactive,–
CCCC(NC(=O)c1ccccc1)c1nc2ccccc2n1Cc1ccc(C(=O)OC)o1 (stereo unspecified),13.1 µM (active),–
COc1cccc(-c2cc3nc4c(c(N5CCC6(CC5)OCCO6)n3n2)CCCC4)c1,2.94 µM (active),–
NS(=O)(=O)c1ccc2nc(NC(=O)CS(=O)(=O)c3ccc(F)cc3)sc2c1,inactive,–
Cc1cc(=O)oc2cc(OCCC[n+]3ccccc3)ccc12,5.22 µM (active),–
CC(C)(C)c1nc(NCC2CCCO2)c2nnn(Cc3ccccc3)c2n1 (stereo unspecified),inactive,–
CCOC(=O)c1c(N)n(Cc2ccccc2)c2nc3ccccc3nc12,9.28 µM (active),–
CC(=O)c1c(C)[nH]c(C(=O)OCC(=O)Nc2c(C)n(C)n(-c3ccccc3)c2=O)c1C,inactive,–

Structure (SMILES),Potency,"activity change, negative = inhibition"
Cc1ccc(NS(=O)(=O)c2ccc(C(C)(C)C)cc2)cn1,inactive,–
O=C(/C=C/c1cccs1)c1cc(Cl)ccc1OC(=O)N1CCOCC1,10.4 µM (active),–
O=C(Oc1cccc(C(=S)N2CCOCC2)c1)c1cccc(Cl)c1,inactive,–
CC(C)CC(=O)Nc1nnc(S(=O)(=O)N(C)c2ccc(Cl)cc2)s1,inactive,–
CCNC(=O)N1CCCC(C(=O)c2ccc(-c3ccccc3)cc2)C1 (stereo unspecified),inactive,–
CCN1C(=O)[C@@H]2[C@@H](c3ccc(-c4ccccc4)cc3)N3CCCC[C@@]3(C(=O)OC)[C@@H]2C1=O,9.28 µM (active),–
C=CCC1(C#N)C(=S)NC(C)=C(C(=O)OCC)C1c1ccccc1 (stereo unspecified),1.47 µM (active),–
CS(=O)(=O)N1CCN=C1SCc1ccc(F)cc1,inactive,–
NS(=O)(=O)c1ccc(CCNC(=O)COC(=O)COc2cccc(C(F)(F)F)c2)cc1,inactive,–
O=c1cc(O)c(-c2cccc(C(F)(F)F)c2)c(Cl)[nH]1,inactive,–
CC(O)c1nc2ccccc2n1Cc1ccc([N+](=O)[O-])cc1 (stereo unspecified),inactive,–
O=C(c1ccc(Br)o1)N1CCN(CCOc2ccccc2)CC1,inactive,–
Cc1cc(=O)oc2ccc(OCC(=O)O)cc12,inactive,–
CCOC(=O)c1cc(S(=O)(=O)NCCc2ccc(OC)c(OC)c2)cn1C,inactive,–
O=C(NC1CCCCC1)c1ccc(-c2ccc(Cl)cc2)o1,inactive,–
CC1(C)CC(N2CCN(C(c3ccccc3)c3ccccc3)CC2)=CC(=[N+]2CCCCC2)C1,0.415 µM (active),–
N#C/C(=C\c1ccc(-c2cccc([N+](=O)[O-])c2)o1)C(=O)NCCN1CCOCC1,10.4 µM (active),–
Cc1nc2cc(-c3ccc(F)cc3)nn2c(N2CCOCC2)c1C,inactive,–
Cc1ccc(C)c(NC(=O)c2cc(-c3cc(C)cc(C)c3O)n[nH]2)c1,–,-16% [at 0.00184 µM]
CC(=O)Cn1cnc2c(cnn2-c2ccccc2)c1=O,inactive,–
CC(C)Cn1cnc2c1c(=O)n(CC(O)c1ccccc1)c(=O)n2CC(C)C (stereo unspecified),4.65 µM (active),–
CCN1C(=O)[C@@H]2[C@@H](c3ccc(-c4cccc(Cl)c4)cc3)N3CCC[C@@]3(C(=O)OC)[C@@H]2C1=O,11.7 µM (active),–
Cc1ccc(Cn2nnc3c(=O)n(CC(=O)N4CCCCC4)cnc32)cc1,inactive,–
CC(=O)c1c(C)n(-c2ccc(N(C)C)cc2)c2ccc(OCC(N)=O)cc12,11.7 µM (active),–
CC(C(=O)NC1CCCC1)N1CCN(S(=O)(=O)c2ccccc2Cl)CC1 (stereo unspecified),inactive,–
O=C1c2ccccc2S(=O)(=O)N1CC(O)Cn1c2ccccc2c2ccccc21 (stereo unspecified),inactive,–

Structure (SMILES),Potency,"activity change, negative = inhibition"
Cc1cccc(NC(=O)COC(=O)CCc2ccccc2)c1C,inactive,–
O=C(NCc1ccccc1)C1C(=O)N(Cc2ccccc2)C(=O)C1C1(O)CCCC1 (stereo unspecified),inactive,–
Cc1ccc(Cc2cnc(NC(=O)/C(C#N)=C/c3ccc(-c4cccc([N+](=O)[O-])c4)o3)s2)cc1,inactive,–
COc1cccc(-c2nnc(SCCOc3ccc4c(C)cc(=O)oc4c3)o2)c1,inactive,–
COC(=O)c1ccc(C(=O)NC2CC(C)(C)Cc3c2cnn3-c2ccc(F)cc2)nc1 (stereo unspecified),inactive,–
CCS(=O)(=O)C1=NSC2=NC(=O)/C(=C\c3ccc(OS(=O)(=O)c4ccccc4)cc3)C(=N)N21,inactive,–
COc1ccc(C2CC(=O)NC(=O)C2)cc1,inactive,–
Cc1ccsc1C(=O)N[C@@H](C)c1nnc2ccccn12,inactive,–
O=c1[nH]c(/C=C\c2cccc(C(F)(F)F)c2)nc(O)c1[N+](=O)[O-],9.28 µM (active),–
CC1CC(C)(C)NC(=S)N1CCC(=O)N1CCN(Cc2ccccc2)CC1 (stereo unspecified),inactive,–
CC1CC(=S)Nc2ccccc2N1Cc1ccccc1 (stereo unspecified),10.4 µM (active),–
Nc1c(N(CCCO)C(=O)C2CCCC2)c(=O)[nH]c(=O)n1Cc1ccccc1,inactive,–
Cc1ccc(C)c(S(=O)(=O)N2CCN(C(=O)Nc3ccccc3)CC2)c1,inactive,–
CCOc1ccc(S(=O)(=O)N(CC(=O)NCC(F)(F)F)Cc2ccco2)cc1,inactive,–
O=C(CN(C(=O)CNC(=O)c1cccs1)c1cccc(F)c1)NC1CCCCC1,inactive,–
Cc1cc(-c2ccc(S(=O)(=O)N3CCc4ccccc4C3)s2)on1,inactive,–
O=C(NCCc1ccc(Cl)cc1Cl)c1cc([N+](=O)[O-])c[nH]c1=O,inactive,–
CCc1ccc2c(c1)C1(NN=C(c3ccccc3)S1)C(=O)N2 (stereo unspecified),3.7 µM (active),–
CN1c2ccc(C=O)c3c(C=O)ccc(c23)N(C)C1(C)C,11.7 µM (active),–
C=CCOC(=O)C1=C(C)NC(SCC(=O)OCC)=C(C#N)C1c1ccc(C)cc1 (stereo unspecified),inactive,–
O=C(CC1Nc2ccccc2NC1=O)Nc1ccccc1NC(=O)CC1Nc2ccccc2NC1=O (stereo unspecified),inactive,–
CC(C)c1ccc(S(=O)(=O)NC2CCCC2)cc1,inactive,–
CCCn1c(C(Cc2ccccc2)NC(=O)COC)nc2ccccc21 (stereo unspecified),inactive,–

# From PubChem BioAssay AID504832 (National Center for Advancing Translational Sciences (NCATS), 2011)
